Among the test systems are HT29 colon; SNB-75 CNS; SNB-19 CNS; U251 CNS; SK-MEL-5 melanoma; UACC-62 melanoma; SK-MEL-28 melanoma; SK-MEL-2 melanoma; LOX IMVI melanoma; PC-3 prostate.
What all share (assay): NCI-60 one-dose screen, 48 h (100 = growth as untreated, 0 = no growth, -100 = all killed)
Details in all cases: 10 µM unless noted

Compounds without any hit were thinned out: in the full panel of roughly 83,000, 20% have a hit.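 96-well plates, one dose, 48 hours. Percent growth reported; active if below 10.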 Unmarked numbers belong to inactive results. Calls of active or inactive are those of the source.

Turning to `CCn1c2ccccc2c2ccc(C(C)=O)cc21`, the growth was 95.9% in the experiment on HT29 colon; 94.9% with SNB-75 CNS; 106% in the experiment on SNB-19 CNS; 101% in the experiment on U251 CNS; 94.4% with SK-MEL-5 melanoma; 97.9% with UACC-62 melanoma. For the same molecule, the growth in the experiment with SK-MEL-28 melanoma was 106%; in the experiment with SK-MEL-2 melanoma it was 112%.

Take `O=C1OCCCCCCCCCC#Cc2ccccc21`: the growth with HT29 colon was 70.8%; with SNB-75 CNS it was 88.7%; in the experiment on SNB-19 CNS, 98.6%; with U251 CNS, 115%; with SK-MEL-5 melanoma, 89%; in the experiment with UACC-62 melanoma, 99.2%. Moreover, the growth in the experiment on LOX IMVI melanoma is 140%; with SK-MEL-28 melanoma it was 110%; in the experiment on SK-MEL-2 melanoma it was 109%.

`CCOC(=O)c1c2c(c(C)n1Cc1ccc(OC)cc1)-c1nc(N)ncc1CC2`: the growth in the experiment with HT29 colon was 110%; in the experiment on SNB-75 CNS, 103%; in the experiment on SNB-19 CNS, 111%; in the experiment with U251 CNS, 106%; with SK-MEL-5 melanoma it was 110%; in the experiment on UACC-62 melanoma, 87.3%. The growth is 104% in the experiment on LOX IMVI melanoma, 112% in the experiment with SK-MEL-28 melanoma and 119% in the experiment with SK-MEL-2 melanoma.

For `COc1ccc2c(c1)C(=O)/C(=C/c1cccc(OCC(=O)c3ccccc3)c1)CC2`, the growth with HT29 colon is 80.9%; in the experiment on SNB-75 CNS, 112%; with SNB-19 CNS it was 100%; in the experiment on U251 CNS it was 76.9%; in the experiment on SK-MEL-5 melanoma, 39.3%; with LOX IMVI melanoma it was 70.3%. Further, the values for the growth in the experiment on SK-MEL-28 melanoma and with SK-MEL-2 melanoma were 106% and 67.3%, respectively.

With `Oc1[nH]c2ccc(Cl)cc2c1/C=c1/ccc2c(c1)N=C(c1ccc(C(F)(F)F)cc1)N=2`, the growth in the experiment with HT29 colon is 42.2%; in the experiment on SNB-75 CNS, 15.8%; with SNB-19 CNS, 77%; in the experiment with U251 CNS it was 49.8%; in the experiment on SK-MEL-5 melanoma it was 63.4%; in the experiment on LOX IMVI melanoma it was 34.2%. The growth in the experiment on SK-MEL-28 melanoma is 45.8%; in the experiment on SK-MEL-2 melanoma it was 63.3%.

In the case of `COc1ccc2[nH]c(-c3ccccc3)cc2c1`, the growth is 102% in the experiment on HT29 colon; 88% in the experiment on SNB-75 CNS; 93.4% with SNB-19 CNS; 107% in the experiment with U251 CNS; 97% in the experiment with SK-MEL-5 melanoma; 84.7% in the experiment on UACC-62 melanoma. Also, the growth with LOX IMVI melanoma is 105%; in the experiment on SK-MEL-28 melanoma, 110%; in the experiment on SK-MEL-2 melanoma, 101%.

With `O=C1CC(C(F)(F)F)=NN1C(=O)c1nn(-c2ccc(Cl)cc2)cc1O`, the growth in the experiment with HT29 colon was 110%; in the experiment with SNB-75 CNS it was 74.6%; in the experiment on SNB-19 CNS it was 87.7%; in the experiment on U251 CNS, 64.9%; with SK-MEL-5 melanoma, 88.4%; with UACC-62 melanoma, 96.4%. Moreover, the growth was 62.6% in the experiment with LOX IMVI melanoma, 115% with SK-MEL-28 melanoma and 96.9% in the experiment on SK-MEL-2 melanoma.

Take `COc1ccc(-c2cc(C(=O)Nc3nc4cc(C)c(C)cc4s3)nc3cc(-c4ccccc4)nn23)cc1OC`: the growth was 93.1% with HT29 colon; 87.9% in the experiment on SNB-75 CNS; 108% in the experiment on SNB-19 CNS; 111% in the experiment with U251 CNS; 110% with SK-MEL-5 melanoma; 107% in the experiment with UACC-62 melanoma. For the same molecule, the growth in the experiment with LOX IMVI melanoma is 95.1%; in the experiment with SK-MEL-28 melanoma, 94.4%; with SK-MEL-2 melanoma, 113%.

As to `O=C1CCCN1C1CCN(Cc2cc3ccccc3[nH]c2=O)c2ccccc21` (stereo not drawn), the growth was 92.9% in the experiment on HT29 colon; 79.3% in the experiment on SNB-75 CNS; 96.8% in the experiment on SNB-19 CNS; 96.1% in the experiment with U251 CNS; 86.1% in the experiment on SK-MEL-5 melanoma; 90.4% in the experiment on LOX IMVI melanoma. The growth was 103% in the experiment with SK-MEL-28 melanoma and 96.1% in the experiment with SK-MEL-2 melanoma.

Take `COc1ccc(Cn2cc3c(c2-c2ccccc2)CCc2cncnc2-3)cc1`: the growth with HT29 colon is 19.7%; in the experiment on SNB-75 CNS, 71.1%; with SNB-19 CNS, 62.8%; in the experiment with U251 CNS it was 47%; in the experiment with SK-MEL-5 melanoma, 55.4%; in the experiment on UACC-62 melanoma, 33.3%. The growth in the experiment on LOX IMVI melanoma is 52.3%; in the experiment with SK-MEL-28 melanoma it was 59.3%; in the experiment with SK-MEL-2 melanoma it was 28.2%.

`COc1ccc(C2=NN(C(C)=O)C(c3cc(OC)c(OC)c(OC)c3)C2)cc1` (stereo not drawn): the growth in the experiment with HT29 colon is 103%; in the experiment with SNB-75 CNS, 96.6%; in the experiment on SNB-19 CNS, 90.7%; in the experiment with U251 CNS it was 105%; in the experiment on SK-MEL-5 melanoma it was 92.6%; in the experiment on UACC-62 melanoma, 101%. Also, the growth with LOX IMVI melanoma is 90.6%; with SK-MEL-28 melanoma it was 129%; with SK-MEL-2 melanoma it was 99%.

On to `COc1ccc(-c2cn(-c3ccccc3)c(-c3ccccc3)n2)cc1OC`, for which the growth in the experiment with HT29 colon was 19.4%; in the experiment on SNB-75 CNS, 95.9%; in the experiment on SNB-19 CNS it was 117%; with U251 CNS it was 29.2%; in the experiment on SK-MEL-5 melanoma it was 74.5%; in the experiment on LOX IMVI melanoma, 14.5%. Besides, the growth with SK-MEL-28 melanoma was 102%.

As to `O=C1NCN(CCO)CN1`, the growth in the experiment on HT29 colon is 99.8%; with SNB-75 CNS, 100%; with SNB-19 CNS, 100%; in the experiment with U251 CNS, 109%; in the experiment with SK-MEL-5 melanoma it was 106%; in the experiment on UACC-62 melanoma, 92.8%. Further, the growth was 103% in the experiment on LOX IMVI melanoma, 110% in the experiment with SK-MEL-28 melanoma and 108% with SK-MEL-2 melanoma.

As for `COc1ccc(C(=O)COc2cccc(/C=C3\Oc4ccc5ccccc5c4C3=O)c2)cc1`, the growth in the experiment with HT29 colon was 46.2%; in the experiment with SNB-75 CNS, 44.8%; with SNB-19 CNS, 105%; in the experiment on U251 CNS, 84%; with SK-MEL-5 melanoma it was 78.6%; in the experiment on UACC-62 melanoma, 76.4%. Further, the figures for the growth in the experiment with LOX IMVI melanoma, in the experiment with SK-MEL-28 melanoma and in the experiment with SK-MEL-2 melanoma were -80.4% (active), 116% and 59.1%, respectively.

On to `CC(C)C(=O)Cc1cnccn1`, for which the growth in the experiment with HT29 colon was 108%; in the experiment with SNB-75 CNS, 102%; in the experiment with SNB-19 CNS, 102%; with PC-3 prostate, 102%; with SK-MEL-5 melanoma it was 109%; with UACC-62 melanoma, 98.1%. Also, the growth was 97% in the experiment on LOX IMVI melanoma, 116% in the experiment with SK-MEL-28 melanoma and 109% in the experiment on SK-MEL-2 melanoma.

With `Cc1nn(-c2ccccc2)c(Cl)c1C(CC(=O)c1ccc(Cl)cc1)CC(=O)c1ccc(Cl)cc1`, the growth is 77% in the experiment on HT29 colon; 86.8% in the experiment with SNB-75 CNS; 82.4% in the experiment on SNB-19 CNS; 73.1% in the experiment on PC-3 prostate; 89.7% in the experiment with SK-MEL-5 melanoma; 82.4% in the experiment with UACC-62 melanoma. The growth was 81.8% in the experiment with LOX IMVI melanoma, 112% with SK-MEL-28 melanoma and 89.1% in the experiment with SK-MEL-2 melanoma.

The values above are taken from PubChem BioAssay (NCI).
